D3 ag – agonists of human D3 dopamine receptor. P35462. D3R DiscoveRx beta-arrestin cells, luminescence, 90 min. max activation, %. 0.58% of 410,000 active; in the data active means max activation above about 30%; further: 0% is about no effect
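Agonist-mode cell screen: cells plated at 1500/well and incubated overnight at 37 °C, then exposed to library compounds for 90 min at 37 °C. Detection reagent was added for 30–60 min at room temperature, and luminescence was read.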
B2AR arrestin – recruits beta-arrestin to the human beta2-adrenergic receptor; Potency, µM (top dose mostly 46.1 µM), for inactives: top-dose activation, most hits filed as activators; beta-arrestin recruitment to beta2AR, cell-based reporter; 0.02% of 330,000 active; P07550; active means well fitted activation curve with a large enough effect; inconclusive means small, poorly fitted or top-dose-only effect;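 further: potency means the concentration at half of the fitted maximal effect; 0% = DMSO controls and full agonism = EC100 isoproterenol or metaproterenol; nearly all actives have a fitted effect of over 65% in size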
Target sequence (P07550 whole entry, looked up): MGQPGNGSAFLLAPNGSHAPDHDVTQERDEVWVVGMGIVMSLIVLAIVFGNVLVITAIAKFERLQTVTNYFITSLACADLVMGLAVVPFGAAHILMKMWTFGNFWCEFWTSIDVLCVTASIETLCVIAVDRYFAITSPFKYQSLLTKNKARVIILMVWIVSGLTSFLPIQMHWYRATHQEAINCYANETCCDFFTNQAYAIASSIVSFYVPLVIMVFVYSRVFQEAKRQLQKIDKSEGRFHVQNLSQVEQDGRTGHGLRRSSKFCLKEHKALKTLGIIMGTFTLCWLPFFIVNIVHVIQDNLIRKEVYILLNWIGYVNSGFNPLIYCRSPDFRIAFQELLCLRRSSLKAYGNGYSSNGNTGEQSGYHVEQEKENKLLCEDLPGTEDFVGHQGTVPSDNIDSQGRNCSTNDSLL
Giardia kill – kills Giardia lamblia. activity change, % at 7.66 µM, hits read low. Giardia lamblia trophozoite viability. AID 540267. 0.15% of 340,000 active; in the data active means activity change below about -80%; inconclusive means between about -30% and that limit;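 further: parasites exposed to compound for two days anaerobically before the ATP read; on the % scale 0 is the no-effect control and ±100 the full control effect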
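Viability, read as ATP luminescence: trophozoites at 100 cells/well, compound added, 48 hrs anaerobic at 37 deg C, then 15-30 min room-temperature development before reading.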
DRD3 antagonist – antagonists of human D3 dopamine receptor; P35462; D3R cells, DiscoveRx beta-arrestin luminescence, antagonist mode; stronger effect = lower value; max response, negative = inhibition, %; 2.5% of 360,000 active; AID 652054; in the data active means max response below about -50%; inconclusive means no clear call, values can overlap the other calls; further: on the % scale 0 is the no-effect control and ±100 the full control effect
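Cells plated overnight at 1500 cells/well, then exposed to library compounds with dopamine controls for 90 minutes at 37 degrees C. DiscoveRx reagent added for 30–60 minutes at room temperature; luminescence read, quantitative HTS format.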
* marks the source's active call; other numbers are inactive results; ? = inconclusive; nt = no result shown. Only some compounds are listed: those with a hit (about 2.8% of all), similar ones and a draw of the others.

SMILES	D3 ag	B2AR arrestin	Giardia kill	DRD3 antagonist
CCCN(CCO)CCCc1ccccc1	4	0%	-4	52
COc1cc(C(C)=O)ccc1OCC(O)CN1CCN(c2c(C)cccc2C)CC1 (stereo unspecified)	-16	-1%	16	-23
CCN(c1ccccc1)S(=O)(=O)c1cccc(C(=O)NCC(c2ccco2)N2CCCC2)c1 (stereo unspecified)	-9	-1%	8	-58*
Cc1ccc(-c2noc(CCC(=O)N3CCN(c4cc(C)ccc4C)CC3)n2)cc1	6	0%	5	53
Cc1cc(C)cc(Cn2cc(CN3CC(N4CCCC4)CS3(=O)=O)nn2)c1 (stereo unspecified)	-1	nt	nt	7
CC1(C)OC(=O)C2(Cc3c(F)cccc3N3CCCC32)C(=O)O1 (stereo unspecified)	nt	nt	20	nt
CC(=O)OCC(NC(=O)C(COCc1ccccc1)NC(=O)OC(C)(C)C)C1OC(n2cc(F)c(=O)[nH]c2=O)C(OC(C)=O)C1OC(C)=O (stereo unspecified)	nt	nt	-7	nt
Cc1cc(C)cc(NS(=O)(=O)c2ccc(NC(=S)NC(=O)c3cccs3)cc2)c1	-18	0%	-12	-84*
COC(=O)C1=C[C@@H](C(=O)OC)C2C3=C(C(=O)[C@@]2(C)NC(=O)c2ccccc2)[C@H](C)n2c(=O)n(-c4ccccc4)c(=O)n2[C@@H]3C1 (stereo partly specified)	nt	nt	-13	nt
O=C(Nc1ccc2nc(SCC(=O)N3CCCc4ccccc43)sc2c1)c1cccc(Cl)c1	-7	nt	nt	nt
COC(=O)c1cc2sc(Cl)cc2n1Cc1nc(-c2ccccc2C)oc1C	4	nt	nt	nt
Cc1nnc(NC(=O)c2nc(S(=O)(=O)Cc3ccccc3C)ncc2Cl)s1	-10	-1%	10	-50*
Nn1c(SCC(=O)Nc2ccccc2F)nc2ccccc2c1=O	40*	0%	21	35
CCCCNC(=O)COC(=O)c1c2c(nc3ccccc13)CCC2	-5	0%	-6	26
O=C(CSc1nc(-c2ccccc2F)nc2cc(=O)[nH]n12)Nc1cccc(C(F)(F)F)c1	-8	nt	nt	nt
CC(=O)c1ccc(NC(=O)CSc2cn(CC(=O)N(C(C)C)C(C)C)c3ccccc23)cc1	-8	nt	nt	nt
CCCC(=O)NC(c1ccccc1)c1ccc2cccnc2c1O (stereo unspecified)	31*	8%	5	?
CCOC(=O)c1[nH]cnc1C(=O)NC1CCN(C(=O)OC(C)(C)C)CC1	34*	0%	-7	11
CC1=NNC(=O)/C1=C\c1cn(-c2ccccc2)nc1-c1cccs1	-2	0%	1	?
COc1ccccc1C(=O)Nc1ccc2nc(SCC(=O)N(C)c3ccccc3)sc2c1	39*	nt	nt	nt
Oc1ccc(Cl)cc1C1C=C(c2ccc3c(c2)OCO3)NC(c2ccc(C(F)(F)F)cc2)N1 (stereo unspecified)	nt	nt	17	nt
CC(CN1CCCC1)OC(=O)c1ccccc1Cl (stereo unspecified)	-8	0%	-19	?
COc1cc(NC(=O)N2CCN(c3cc(-c4noc(C)n4)ccc3C)CC2)cc(OC)c1OC	5	nt	nt	nt
Cc1ccccc1CS(=O)(=O)CCC(=O)NCCCN1CCN(c2ccccc2F)CC1	3	-1%	-21	-60*
O=C(Cn1c(=O)ccc2cc(S(=O)(=O)N3CCCC3)ccc21)NCc1ccc(F)cc1	-8	nt	nt	nt
SMILES	D3 ag	B2AR arrestin	Giardia kill	DRD3 antagonist
CCSc1nnc(NC(=O)C(NC(=O)c2ccc(Cl)cc2)C(C)C)s1 (stereo unspecified)	-33	1%	1	-61*
CN1CCN(C2Cc3cc(F)ccc3Sc3ccc(Cl)cc32)CC1 (stereo unspecified)	-22	nt	3	-120*
Cc1ccc(C)c(CSC2=NCCN2C(=O)Cc2ccc([N+](=O)[O-])cc2)c1	-8	-1%	-2	-61*
C#CC(=O)N(c1ccc(OC)c(OC)c1)C(C(=O)NC1CCCC1)c1cccs1 (stereo unspecified)	-5	0%	2	-72*
Cc1ccnc(NC(=O)c2ccc(OCC3CCCO3)cc2)c1 (stereo unspecified)	-2	0%	-85*	-7
CC(C)(C)CNC(=O)C1(C)CCN1C(=O)C1(c2ccccc2)CC1 (stereo unspecified)	-6	nt	nt	0
Cc1oc2c(C)c3oc(=O)c4c(c3cc2c1C)CCCC4	32*	-1%	-2	26
COc1ccc(CN2CCC(C)CC2)cc1OCc1ccccc1	-25	0%	16	-89*
Cc1ccc(Nc2nc(N)nc(CN3CCc4ccccc4C3)n2)cc1	-15	0%	-5	-64*
O=C(CCn1c(=O)c2ccccc2n(Cc2cccnc2)c1=O)NCc1ccc2c(c1)OCO2	-3	0%	-13	-59*
CN1CCN(CCCN2c3ccccc3Sc3ccc(Cl)cc32)CC1	nt	nt	3	-102*
CCS(=O)(=O)c1ncc(Cl)c(C(=O)N2CCN(c3cccc(Cl)c3)CC2)n1	-25	nt	nt	nt
COc1ccccc1NC(=O)CSc1nc2c(oc3ccccc32)c(=O)n1-c1ccccc1F	9	nt	nt	nt
Brc1ccccc1CN1CCN(Cc2c[nH]c3ccccc23)CC1	-14	nt	-1	-80*
COc1ccc(-c2[nH][nH]c(=O)c2NC(=O)c2ccc(C)cc2)cc1	-11	nt	nt	-85*
O=C1c2ccccc2C(=O)N1c1ccccn1	nt	nt	13	nt
COc1ccc(/C=C/C(=O)OCCC(C)C)cc1	-2	nt	nt	nt
CC1CCN(CCCNS(=O)(=O)c2ccc3c(c2)CCN3C(=O)C2CC2)CC1	-2	5%	-5	-1
O=C(NCCN1CCN(c2ccccc2)CC1)c1cccc(Cl)c1	24	0%	-14	-56*
COc1ccc(OCCCNCCc2ccccc2)cc1	-27	3%	-3	-52*
S=C(NCCCc1cnc[nH]1)NCCCN(Cc1ccc(Cl)cc1)c1ccc(-c2ccccc2)cn1	nt	nt	-3	nt
Cc1ccc(-c2onc(C)c2C)cc1S(=O)(=O)NCc1ccc(N(C)C)cc1	1	nt	nt	nt
CN(C)S(=O)(=O)c1cccc(C(=O)NCC(=O)NC2CCN(Cc3ccccc3)CC2)c1	-20	1%	18	-8
Cc1nc2sccn2c(=O)c1S(=O)(=O)Nc1cc(Cl)ccc1O	-1	nt	nt	nt
Oc1c(C(c2ccccn2)N2CCC(Cc3ccccc3)CC2)cc(Cl)c2cccnc12 (stereo unspecified)	-17	?	-19	-112*
SMILES	D3 ag	B2AR arrestin	Giardia kill	DRD3 antagonist
O=C(COC(=O)c1cccnc1Nc1ccccc1F)NCCN1C(=O)CSC1=O	-2	0%	20	-57*
CCc1cc2cccc(C)c2nc1SCC(=O)c1ccc(NC(C)=O)cc1	81*	0%	6	43
COc1ccc(CCNC(=O)CCc2c(C)nc3cc(-c4ccccc4)nn3c2C)cc1OC	3	nt	nt	nt
Cc1ccc(C(=O)NCCN2CCN(C(=O)c3ccc(C)c(C)c3)CC2)cc1C	-28	-1%	4	-98*
CCN(CC(O)c1cccc(O)c1)C(=O)C12CC3CC(CC(C3)C1)C2 (stereo unspecified)	-1	0%	12	-78*
CC1Oc2ccccc2OC1C(=O)Nc1nccs1 (stereo unspecified)	13	-1%	-13	10
Cc1cccc(Nc2nnc(-c3ccc(C)c(S(=O)(=O)N4CCOCC4)c3)c3ccccc23)c1	-12	nt	nt	nt
COc1ccc(-c2cc(C(F)(F)F)n3nc(C(=O)N4CCCC4)cc3n2)cc1	0	3%	-5	0
CC(=O)c1ccc(NC(=O)CCSCCC(=O)Nc2ccc(C(C)=O)cc2)cc1	-1	-1%	12	4
COc1ccc(OCc2cccc(C(=O)Nn3cc([N+](=O)[O-])cn3)c2)cc1	0	0%	-27	-65*

Compound activity: PubChem BioAssay, National Center for Advancing Translational Sciences (NCATS)
